Reference: PubChem BioAssay AID1016 (Sanford-Burnham Center for Chemical Genomics, 2008)
Screen size: about 200,000 compounds; about 330 (0.17%) were called active.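 How the source made its calls: active means activation factor of 2 or more at 20 µM, a signal rise over negative controls twice the positive control's; inactive means the rest.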 The entries come from a sample that favours actives as a whole.

System: alkaline phosphatase, intestinal [Bos taurus]
Assay: bovine intestinal alkaline phosphatase activators, primary screen, biochemical, bovine IAP, CDP-star luminescence (AID 1016)
Details: purified bovine IAP, 30 min, at 20 µM, stronger effect = higher value, fold of DMSO-control signal, blank-subtracted

| SMILES | activation factor |
| --- | --- |
| CC(=O)Cn1ncc(N2CCOCC2)c(Br)c1=O | 1.1 (inactive) |
| CCn1c(SCC(=O)Nc2ccccc2F)nc2c(c1=O)SC(C)C2 (stereo not given) | 2 (active) |
| O=C(Nc1nnc(C2COc3ccccc3O2)o1)c1ccc(F)cc1 (stereo not given) | 1 (inactive) |
| NS(=O)(=O)c1ccc(NC(=O)COC(=O)c2ccco2)cc1 | 1 (inactive) |
| COc1ccc(C2/C(=C(/O)c3ccccc3)C(=O)C(=O)N2c2ncccn2)cc1OC (stereo not given) | 1 (inactive) |
| COc1ccc(C2N=C(N)N=C(N)N2c2ccccc2)cc1OC (stereo not given) | 3 (active) |
| CCS(=O)(=O)c1ccc(O)c(NC(=O)COc2ccc(Cl)cc2)c1 | 1 (inactive) |
| Cc1ccc(N=C2NC(=O)c3cccc([N+](=O)[O-])c32)cc1 | 1 (inactive) |
| O=C(O)c1cccc(N=NN2CCCCCC2)c1 | 1.1 (inactive) |
| CC(C)NC(=S)N1CCN(C(c2ccccc2)c2ccccc2)CC1 | 0.9 (inactive) |
| NNC(=O)C1CC(O)CN1S(=O)(=O)c1ccc(Cl)cc1 (stereo not given) | 1.1 (inactive) |
| COc1ccccc1NC1=NC(c2ccc(Cl)cc2)N=C(N)N1 (stereo not given) | 2.7 (active) |
| CCOC(=O)c1nn(-c2ccccc2F)c2nc(Nc3ccccc3)cc(=O)n12 | 1 (inactive) |
| CCN(CC)S(=O)(=O)c1ccc(OC(C)C)c(N)c1 | 1 (inactive) |
| COc1ccc(S(=O)(=O)N(C)CC(=O)N2CCCC2)cc1Cl | 1 (inactive) |
| CC1CN(C(=O)c2ccccc2NS(=O)(=O)c2cccc([N+](=O)[O-])c2)CC(C)O1 (stereo not given) | 0.9 (inactive) |
| CC(=O)c1sc(N/N=C/c2ccc(C(C)C)cc2)nc1C | 0.9 (inactive) |
| NC(=O)C1CCN(C(=O)COc2cccc3cccnc23)CC1 | 1 (inactive) |
| COc1cccc(-c2ccc(C#N)c(SCC(=O)NCCc3ccc(Cl)cc3)n2)c1 | 0.8 (inactive) |
| COc1ccc(N2CCN(C(=O)COc3ccc4c(C)cc(=O)oc4c3)CC2)cc1 | 1.1 (inactive) |
